Source: PubChem
This is a sample that favours compounds with a hit; in the whole collection about 1.3% have one here.
S1P4 antagonist: human S1P4 receptor antagonism | O95977 | S1P4-expressing cells, antagonist mode, reporter read-out | inhibition, % at 4.98 µM | hit rate 0.26% among 220,000 | AID 1510; in the data active = inhibition above about 29%;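 also: 0% = wells stimulated with agonist and 100% = vehicle wells without agonist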
S1P3 antagonist: blocks the human S1P3 receptor | CHO S1P3 NFAT-BLA reporter, FRET fluorescence, antagonist mode | inhibition, % at 4.98 µM | hit rate 0.27% among 170,000 | AID 485;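 active = inhibition above the plate cutoff, the mean inhibition of test wells on that plate plus 3 SD, cut at about 28% in these data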;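 also: cells challenged with S1P at its EC80 of 0.8 µM; blue over green emission ratio from cleaved BLA substrate after 4 h stimulation; 0% = S1P-stimulated wells and 100% = unstimulated DMSO-only wells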
PERK inh: inhibitors of human PERK kinase; inhibition, % at 5.6 µM; CHO PERK-DD fusion, SEAP luminescence translation reporter; hit rate 0.17% among 220,000;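 active = inhibition above the mean inhibition of all tested compounds plus 3 SD, set separately per screening campaign, cut at about 2.9% in these data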;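 also: PERK kinase domain activated by AP20187 dimerizer at 100 nM; 0% = DMSO with dimerizer and 100% = rapamycin at 8.4 µM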
S1P4 agonist: activates the human S1P4 receptor; O95977; S1P4-expressing cell line, agonist reporter assay; activation, % at 4.98 µM; hit rate 0.35% among 220,000; in the data active = activation above about 11%;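 also: 0% = DMSO vehicle and 100% = reference agonist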
Calpain2 inh: inhibitors of pig calpain II; purified calpain II, fluorogenic peptide substrate, 30 min; AID 1236; hit rate 0.37% among 220,000; inhibition, % at 16 µM;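 active = inhibition above about 50%, limit read from the data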
S1P4 ag conf: human S1P4 agonism, confirmation; shares compounds with S1P4 agonist; S1P4 agonist cell-based reporter assay; activation, % at 4.98 µM; hit rate 7% among 740; AID 1523; in the data active = activation above about 12%;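 also: 0% = vehicle and 100% = full reference agonist response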
S1P1 agonist: counter-screen for S1P4 agonists: agonists of human S1P1 | shares compounds with S1P4 agonist | S1P1 agonist cell-based assay, activation | activation, % at 4.98 µM | hit rate 4% among 740 | AID 1563; in the data active = activation above about 21%;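 also: 0% = vehicle wells and 100% = reference agonist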
Target sequence (P21453 whole entry, looked up): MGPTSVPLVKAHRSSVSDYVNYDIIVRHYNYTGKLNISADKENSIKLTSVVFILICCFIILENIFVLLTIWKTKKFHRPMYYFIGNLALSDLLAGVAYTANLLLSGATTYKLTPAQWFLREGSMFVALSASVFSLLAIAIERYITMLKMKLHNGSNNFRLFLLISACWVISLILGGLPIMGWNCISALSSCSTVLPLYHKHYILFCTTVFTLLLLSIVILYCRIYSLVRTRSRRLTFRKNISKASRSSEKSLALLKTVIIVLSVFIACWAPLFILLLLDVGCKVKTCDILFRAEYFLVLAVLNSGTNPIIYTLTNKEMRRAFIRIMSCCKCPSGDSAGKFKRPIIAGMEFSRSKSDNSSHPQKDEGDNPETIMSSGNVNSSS
Starred values were filed as active, the others as inactive; i = inactive; . = no result given.

SMILES | S1P4 antagonist | S1P3 antagonist | PERK inh | S1P4 agonist | Calpain2 inh | S1P4 ag conf | S1P1 agonist
CC(=O)Nc1ccc(NC(=O)c2oc3cc(C)c(C)cc3c2C)cc1 | -9 | -11 | 1 | 12* | -133 | -2 | -1
CCCC(=O)Nc1ccc(-c2ccc(NC(=O)CCC)cc2)cc1 | -14 | -1 | 0 | 2 | -11 | . | .
CCCNC(=O)NS(=O)(=O)c1ccc(Cl)cc1 | -13 | -11 | 1 | 2 | 6 | . | .
Cc1ccc(C(C(=O)NC2CCCC2)N(C(=O)Cc2cccs2)c2ccc3c(c2)OCCO3)cc1 (stereo not drawn) | -2 | . | 0 | -1 | -50 | . | .
CC(C)n1c(=N)c(C(=O)NCCc2ccccc2)cc2c(=O)n3ccccc3nc21 | -14 | -18 | -2 | 18* | i | 14* | 36*
O=C(O)c1ccccc1C(=O)NC1CCCCNC1=O (stereo not drawn) | -17 | -9 | 1 | 1 | 31 | . | .
CC(C)c1ccc(NC(=O)C2CC(=O)Nc3nc4ccccc4n32)cc1 (stereo not drawn) | -22 | 4 | 1 | 0 | -19 | . | .
COc1ccc(CCNC(=O)COC(=O)C23CC4CC(CC(C4)C2)C3)cc1 | -3 | -3 | 1 | 11* | 22 | 0 | -5
COc1ccc(C(=O)c2ccc(N(C)C)cc2)c(OC)c1 | -12 | 28 | -1 | 1 | -4 | . | .
O=C(Nc1ccccc1C(=O)NC(Cc1c[nH]c2ccccc12)C(=O)O)c1ccccc1 (stereo not drawn) | 0 | 1 | 0 | 11* | 29 | -1 | -1
Cc1ccc(S(=O)(=O)CNC(=O)c2ccccc2)cc1 | -2 | -9 | 1 | 24* | -37 | -2 | 1
ClC(/C=N/n1cnnc1)=C/c1ccccc1 | -7 | 7 | 1 | 3 | -11 | . | .
Cc1nc(-c2nnc(SCC(=O)Nc3ccc(C(F)(F)F)cc3)n2C)cs1 | -5 | -5 | 0 | -1 | -10 | . | .
COc1cccc(N2CN(CCc3ccccc3)CNC2=S)c1 | -14 | -1 | 1 | 0 | -37 | . | .
CC(C)C[C@H](NC(=O)c1[nH]cnc1C(=O)N[C@@H](Cc1ccccc1)C(=O)OC(C)(C)C)C(=O)OC(C)(C)C | . | . | . | . | 24 | . | .
COc1ccc(NC(=O)Cc2ccccc2)cn1 | 6 | -4 | 0 | 0 | -17 | . | .
CCOC(=O)c1c(C)[nH]c(C2=NNC(=Nc3ccccc3)SC2)c1C | -5 | 4 | 0 | 62* | -33 | -1 | -4
COc1ccccc1Oc1nc([N+](=O)[O-])nn1CC(N)=O | 12 | -8 | 1 | -1 | -4 | . | .
COc1ccc(-c2nnn(CC(=O)N(CCCN3CCOCC3)C(C(=O)NC3CCCC3)c3ccco3)n2)cc1 (stereo not drawn) | -23 | -1 | 0 | 14* | -20 | -3 | -9
NC(=S)N/N=C/c1cn(-c2ccccc2)nc1-c1cccnc1 | -13 | 7 | 0 | 0 | 33 | . | .
COc1ccc(NC(=S)c2ccncc2)cc1 | -24 | 3 | 1 | 19* | -11 | -2 | -6
Cc1ccc(C(=O)NNS(=O)(=O)c2ccccc2[N+](=O)[O-])cc1 | -7 | . | 1 | -3 | -25 | . | .
C/C(=N/NC(=O)CNC(=O)Cc1ccccc1)c1ccc(Cl)cc1 | 7 | -11 | -1 | -1 | 8 | . | .
CSc1cccc(CN2CCC(CO)(Cc3ccccc3)CC2)c1 | 11 | 4 | -1 | 16* | -8 | -2 | -6
Cc1c(/C=C/C(=O)c2ccc(Cl)s2)cnn1C | -19 | . | -1 | 13* | -64 | -1 | 4
SMILES | S1P4 antagonist | S1P3 antagonist | PERK inh | S1P4 agonist | Calpain2 inh | S1P4 ag conf | S1P1 agonist
CC(C)c1ccc(/C=C2\C(=O)N(CCN3CCOCC3)C(=S)N2C)cc1 | 4 | 1 | 0 | 43* | -4 | -1 | -4
O=C(CN1CCC(Cc2ccccc2)CC1)Nc1ccc2c(c1)OCCO2 | -5 | . | 0 | 413* | -8 | -2 | -9
COc1ccc(OC(C)C(=O)Nc2ccccc2C(F)(F)F)cc1 (stereo not drawn) | -12 | 5 | 0 | 86* | 12 | -3 | 1
COc1ccc(C(=O)Nc2cccc(C(C)=O)c2)cc1S(=O)(=O)N1CCOCC1 | -2 | -16 | 1 | 24* | -20 | -1 | -12
CCc1ccc(NC(=O)c2noc(C(C)C)c2[N+](=O)[O-])cc1 | -9 | 9 | 2 | 0 | 46 | . | .
CC1CCCCN1C(=O)Cn1cnc2cc([N+](=O)[O-])ccc2c1=O (stereo not drawn) | -13 | -17 | 0 | -2 | 15 | . | .
COC(=O)Nc1ccc(S(=O)(=O)N2CCN(C)CC2)cc1 | -11 | -14 | 1 | 2 | -1 | . | .
